Measured values from PubChem BioAssay (Tox21).
Records with an inconclusive call do not appear. Calls of active or inactive are those of the source. Unless noted, the call rests on the fitted dose curve; in most records, active means well fitted curve in the direction sought with a large enough effect in the repeat runs; inconclusive means weak or mixed curves; inactive means no such curve, though single readings can be large; an effect the other way counts as inactive or inconclusive.

Tests used:
[1] = Human pregnane X receptor (PXR) small molecule agonists, qHTS cell viability counter screen (AID 1346977); further: nearly all actives have a fitted effect of over 50% in size; further: potency means the concentration at half of the fitted maximal effect
How it was run: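 Viability counter screen: CellTiter-Fluor signal in PXR-Luc HepG2 cells, 24hr compound exposure, 37C, 5% CO2.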

[2] = Caspase-3/7 induction in HepG2 cells by small molecules, qHTS assay (AID 1346978); further: nearly all actives have a fitted effect of over 15% in size; further: potency means the concentration at half of the fitted maximal effect
How it was run: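 Wild-type HepG2 cells (2,000/well) were settled 5 h at 37 C, 5% CO2, then exposed to compounds in DMSO for 17 h. Caspase-3/7 activity was read by luminescence 30 min after adding Caspase-Glo 3/7 reagent at room temperature.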

[3] = Caspase-3/7 induction in CHO-K1 cells by small molecules, qHTS cell viability counter screen (AID 1346979); further: nearly all actives have a fitted effect of over 35% in size; further: potency means the concentration at half of the fitted maximal effect
How it was run: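 Viability readout by fluorescence (CellTiter-Fluor) on wild-type CHO-K1 cells exposed for 16hr at 37C and 5% CO2 to compounds delivered in DMSO; reagent incubated 1hr before reading.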

[4] = Caspase-3/7 induction in CHO-K1 cells by small molecules, qHTS assay (AID 1346980); further: nearly all actives have a fitted effect of over 15% in size; further: potency means the concentration at half of the fitted maximal effect
How it was run: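 Wild-type cells were seeded at 1,500 per well and settled 5 hr at 37 C, 5% CO2, then exposed to DMSO-dissolved compounds for 17 hr. Caspase-Glo 3/7 reagent was added, and luminescence was read after 30min at room temperature.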

[5] = Caspase-3/7 induction in HepG2 cells by small molecules, qHTS cell viability counter screen (AID 1346981); further: nearly all actives have a fitted effect of over 30% in size; further: potency means the concentration at half of the fitted maximal effect
How it was run: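 The parent HepG2 line is plated at 2,000 cells per well and rested 5 hr before compound pinning from DMSO stocks. Following a 16-hr treatment at 37 C, a fluorogenic live-cell substrate (CellTiter-Fluor) reports viability after 1 hr.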

[6] = target: Nuclear receptor subfamily 1 group I member 2 (Homo sapiens) (UniProt O75469); experiment: Human pregnane X receptor (PXR) small molecule agonists, qHTS assay (AID 1346982); further: nearly all actives have a fitted effect of over 35% in size; further: potency means the concentration at half of the fitted maximal effect
Nuclear receptor subfamily 1 group I member 2 (Homo sapiens), sequence (O75469 whole entry, looked up): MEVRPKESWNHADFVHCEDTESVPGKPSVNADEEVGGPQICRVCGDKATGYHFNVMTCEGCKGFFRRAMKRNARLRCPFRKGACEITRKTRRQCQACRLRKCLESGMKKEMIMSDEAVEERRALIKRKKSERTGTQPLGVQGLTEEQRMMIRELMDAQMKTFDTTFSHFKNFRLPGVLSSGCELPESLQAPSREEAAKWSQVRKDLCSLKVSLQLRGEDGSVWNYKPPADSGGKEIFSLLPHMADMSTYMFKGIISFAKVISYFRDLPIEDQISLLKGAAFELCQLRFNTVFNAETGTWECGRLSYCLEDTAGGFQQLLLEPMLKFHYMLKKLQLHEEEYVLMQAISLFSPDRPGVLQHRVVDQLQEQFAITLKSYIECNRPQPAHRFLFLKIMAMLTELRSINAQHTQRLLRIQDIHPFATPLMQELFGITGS
How it was run: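 After plating in 5% charcoal-stripped FBS and a 5 hr rest, PXR-Luc HepG2 cells received compounds in DMSO. Following 24 hr at 37 C, ONE-Glo was added and light output read.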

[7] = target: Acetylcholinesterase (Homo sapiens) (UniProt P22303); experiment: Acetylcholinesterase (AChE) small molecule antagonists: colormetric cell-based qHTS assay (AID 1347395; calls by dose curve; further: nearly all actives have a fitted effect of over 30% in size; further: potency means the concentration at half of the fitted maximal effect)
Acetylcholinesterase (Homo sapiens), sequence (P22303 whole entry, looked up): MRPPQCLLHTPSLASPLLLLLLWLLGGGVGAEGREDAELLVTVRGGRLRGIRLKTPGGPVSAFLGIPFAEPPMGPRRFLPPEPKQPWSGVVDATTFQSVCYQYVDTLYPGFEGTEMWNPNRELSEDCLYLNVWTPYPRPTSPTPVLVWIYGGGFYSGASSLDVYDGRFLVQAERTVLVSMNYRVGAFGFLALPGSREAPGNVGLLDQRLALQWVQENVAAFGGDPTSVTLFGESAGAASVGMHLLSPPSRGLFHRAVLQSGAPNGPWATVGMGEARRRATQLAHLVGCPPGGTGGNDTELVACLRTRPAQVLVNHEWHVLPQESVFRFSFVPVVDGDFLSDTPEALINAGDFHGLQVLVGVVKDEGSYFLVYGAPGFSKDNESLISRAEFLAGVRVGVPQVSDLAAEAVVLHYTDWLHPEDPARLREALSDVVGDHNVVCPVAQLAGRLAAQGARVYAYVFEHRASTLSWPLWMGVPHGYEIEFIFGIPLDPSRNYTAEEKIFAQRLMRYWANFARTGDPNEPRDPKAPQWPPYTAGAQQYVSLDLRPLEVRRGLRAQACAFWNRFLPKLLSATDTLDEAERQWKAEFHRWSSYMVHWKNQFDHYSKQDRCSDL
How it was run: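 Homogeneous whole-cell format. SH-SY5Y cells seeded overnight, dosed with compound (30 min, 37 C, 5% CO2), then given DTNB/acetylthiocholine cocktail for 90 min at 37 C; colorimetric signal.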

[8] = target: Acetylcholinesterase (Homo sapiens) (UniProt P22303); experiment: Acetylcholinesterase (AChE) small molecule antagonists: fluorescence cell-based qHTS assay (AID 1347398; calls by dose curve; further: nearly all actives have a fitted effect of over 50% in size; further: potency means the concentration at half of the fitted maximal effect); conditions: Potency: AChE activity
How it was run: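 Using neuroblastoma SH-SY5Y cells as the enzyme source, test chemicals are preincubated 30 min at 37 C; AChE-driven acetylthiocholine cleavage is then quantified by thiocholine-dependent Thiolite Green fluorescence after 40 min at room temperature.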

[9] = target: Acetylcholinesterase (Homo sapiens) (UniProt P22303); experiment: Acetylcholinesterase (AChE) small molecule antagonists: enzyme-based qHTS assay with human liver microsomes (AID 1347399; calls by dose curve; further: nearly all actives have a fitted effect of over 60% in size; further: potency means the concentration at half of the fitted maximal effect); conditions: Potency: qHTS inhibition
How it was run: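 Recombinant human AChE (50 mU/mL in the enzyme mix) and human liver microsomes (0.25 mg/mL final) were preincubated with compound and NADPH (0.25 mg/mL final) for 30 min at 37 C. Acetylthiocholine/DTNB was then added; thiocholine was read colorimetrically after 10 min at room temperature.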

[10] = target: Cytochrome P450 2D6 (Homo sapiens) (UniProt P10635); experiment: Cytochrome P450 Family 2 Subfamily D Member 6 (CYP2D6) small molecule antagonists: luciferase reporter qHTS assay (AID 1671196); further: nearly all actives have a fitted effect of over 50% in size; further: potency means the concentration at half of the fitted maximal effect
Cytochrome P450 2D6 (Homo sapiens), sequence (P10635 whole entry, looked up): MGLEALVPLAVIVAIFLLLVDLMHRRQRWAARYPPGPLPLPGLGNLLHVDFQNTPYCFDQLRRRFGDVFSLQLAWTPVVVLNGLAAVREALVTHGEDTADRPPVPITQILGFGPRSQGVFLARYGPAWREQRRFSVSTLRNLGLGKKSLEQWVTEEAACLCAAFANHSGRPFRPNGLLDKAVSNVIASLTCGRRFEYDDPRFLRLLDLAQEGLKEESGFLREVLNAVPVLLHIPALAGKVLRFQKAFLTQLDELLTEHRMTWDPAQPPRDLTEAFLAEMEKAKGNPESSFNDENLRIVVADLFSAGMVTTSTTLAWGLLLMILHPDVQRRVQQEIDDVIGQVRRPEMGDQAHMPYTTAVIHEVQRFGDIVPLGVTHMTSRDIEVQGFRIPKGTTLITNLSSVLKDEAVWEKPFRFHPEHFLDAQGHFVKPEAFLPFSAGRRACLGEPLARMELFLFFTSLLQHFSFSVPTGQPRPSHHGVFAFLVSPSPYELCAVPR
How it was run: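 Quantitative HTS of Tox21 chemicals against CYP2D6 using a luminescent proluciferin substrate. After NADPH addition, 1 h room-temperature reaction; luminescence recorded 20 min post detection reagent.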

[11] = target: Cytochrome P450 2C9 (Homo sapiens) (UniProt P11712); experiment: Cytochrome P450 Family 2 Subfamily C Member 9 (CYP2C9) small molecule antagonists: luciferase reporter qHTS assay (AID 1671198); further: nearly all actives have a fitted effect of over 50% in size; further: potency means the concentration at half of the fitted maximal effect
Cytochrome P450 2C9 (Homo sapiens), sequence (P11712 whole entry, looked up): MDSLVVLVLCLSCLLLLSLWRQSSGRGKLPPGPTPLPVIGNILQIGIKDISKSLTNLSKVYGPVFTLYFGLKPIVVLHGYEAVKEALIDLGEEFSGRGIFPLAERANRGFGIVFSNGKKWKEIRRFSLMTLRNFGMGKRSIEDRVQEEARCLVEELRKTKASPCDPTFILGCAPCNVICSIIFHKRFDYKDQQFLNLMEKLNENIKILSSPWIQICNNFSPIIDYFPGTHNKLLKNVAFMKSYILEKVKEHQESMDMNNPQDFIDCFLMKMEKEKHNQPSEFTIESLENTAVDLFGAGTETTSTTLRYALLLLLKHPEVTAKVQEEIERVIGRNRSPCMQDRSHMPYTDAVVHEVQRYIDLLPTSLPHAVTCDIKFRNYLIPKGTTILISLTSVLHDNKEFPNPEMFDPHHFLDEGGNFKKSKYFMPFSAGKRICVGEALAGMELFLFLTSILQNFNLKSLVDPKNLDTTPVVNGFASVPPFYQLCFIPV
How it was run: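 CYP2C9 activity was measured with a P450-Glo proluciferin substrate. Enzyme–substrate mix was held with compound for 10 min at room temperature, then NADPH regeneration solution was added for 1 h at 37C. Luciferin product was read as luminescence.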

[12] = target: Cytochrome P450 1A2 (Homo sapiens) (UniProt P05177); experiment: Cytochrome P450 Family 1 Subfamily A Member 2 (CYP1A2) small molecule antagonists: luciferase reporter qHTS assay (AID 1671199); further: nearly all actives have a fitted effect of over 50% in size; further: potency means the concentration at half of the fitted maximal effect
Cytochrome P450 1A2 (Homo sapiens), sequence (P05177 whole entry, looked up): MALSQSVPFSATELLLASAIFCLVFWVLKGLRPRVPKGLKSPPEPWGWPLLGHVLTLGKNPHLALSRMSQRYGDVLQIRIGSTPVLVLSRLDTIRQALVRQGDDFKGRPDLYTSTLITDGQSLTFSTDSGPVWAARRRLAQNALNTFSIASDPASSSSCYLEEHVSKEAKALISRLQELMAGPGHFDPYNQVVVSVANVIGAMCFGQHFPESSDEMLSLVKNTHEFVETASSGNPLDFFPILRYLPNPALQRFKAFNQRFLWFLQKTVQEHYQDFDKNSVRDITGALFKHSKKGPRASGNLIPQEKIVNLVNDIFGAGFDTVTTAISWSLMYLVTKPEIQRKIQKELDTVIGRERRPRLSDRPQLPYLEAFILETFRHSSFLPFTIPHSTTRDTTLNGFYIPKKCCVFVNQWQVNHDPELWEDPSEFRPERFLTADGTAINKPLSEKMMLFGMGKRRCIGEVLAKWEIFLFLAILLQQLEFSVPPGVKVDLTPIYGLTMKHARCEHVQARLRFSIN
How it was run: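 Quantitative high-throughput format using the P450-Glo CYP1A2 system. Reaction initiated by NADPH regeneration solution, 1 h at room temperature, then stopped with detection reagent; luminescence measured 20 min later.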

[13] = target: Voltage-gated inwardly rectifying potassium channel KCNH2 (Homo sapiens) (UniProt Q12809); experiment: Human Ether-a-go-go-Related Gene (hERG) channel small molecule antagonists: fluorescence cell-based qHTS assay (AID 1671200)
Voltage-gated inwardly rectifying potassium channel KCNH2 (Homo sapiens), sequence (Q12809 whole entry, looked up): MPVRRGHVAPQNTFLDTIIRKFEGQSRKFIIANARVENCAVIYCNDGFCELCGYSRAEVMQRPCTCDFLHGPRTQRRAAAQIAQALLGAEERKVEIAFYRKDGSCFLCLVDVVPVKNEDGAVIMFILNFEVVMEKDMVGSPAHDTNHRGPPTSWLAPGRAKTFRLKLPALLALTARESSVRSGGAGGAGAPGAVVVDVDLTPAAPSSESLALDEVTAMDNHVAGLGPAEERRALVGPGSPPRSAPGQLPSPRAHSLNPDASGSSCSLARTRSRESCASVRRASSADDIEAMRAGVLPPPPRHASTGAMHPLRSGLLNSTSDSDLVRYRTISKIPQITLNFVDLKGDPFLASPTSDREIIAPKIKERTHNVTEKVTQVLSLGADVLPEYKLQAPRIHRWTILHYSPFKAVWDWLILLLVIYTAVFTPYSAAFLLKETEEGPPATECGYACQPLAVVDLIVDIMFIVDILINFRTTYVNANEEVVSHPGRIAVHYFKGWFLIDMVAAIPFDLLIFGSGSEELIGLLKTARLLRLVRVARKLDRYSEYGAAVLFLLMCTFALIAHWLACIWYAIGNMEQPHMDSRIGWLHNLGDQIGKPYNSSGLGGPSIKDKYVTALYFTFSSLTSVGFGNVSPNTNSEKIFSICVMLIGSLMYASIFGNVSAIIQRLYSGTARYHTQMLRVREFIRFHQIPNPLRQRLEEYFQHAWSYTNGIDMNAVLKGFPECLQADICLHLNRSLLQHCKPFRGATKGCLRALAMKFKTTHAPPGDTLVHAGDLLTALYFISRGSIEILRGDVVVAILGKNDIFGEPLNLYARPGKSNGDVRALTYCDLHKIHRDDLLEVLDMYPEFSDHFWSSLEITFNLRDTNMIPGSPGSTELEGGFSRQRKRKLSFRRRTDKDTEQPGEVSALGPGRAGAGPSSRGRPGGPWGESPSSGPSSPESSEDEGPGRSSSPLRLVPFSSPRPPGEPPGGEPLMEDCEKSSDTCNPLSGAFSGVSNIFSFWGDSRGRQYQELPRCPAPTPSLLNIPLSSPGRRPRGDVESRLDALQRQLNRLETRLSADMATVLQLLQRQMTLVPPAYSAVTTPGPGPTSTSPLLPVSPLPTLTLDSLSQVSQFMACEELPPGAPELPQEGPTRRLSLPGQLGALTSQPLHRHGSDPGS
How it was run: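 Thallium served as the potassium surrogate; its influx into dye-loaded U2OS cells carrying the channel was measured by fluorescence over 2 min.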

[14] = target: Cytochrome P450 3A4 (Homo sapiens) (UniProt P08684); experiment: Cytochrome P450 Family 3 Subfamily A Member 4 (CYP3A4) small molecule antagonists: luciferase reporter qHTS assay (AID 1671201); further: nearly all actives have a fitted effect of over 50% in size; further: potency means the concentration at half of the fitted maximal effect
Cytochrome P450 3A4 (Homo sapiens), sequence (P08684 whole entry, looked up): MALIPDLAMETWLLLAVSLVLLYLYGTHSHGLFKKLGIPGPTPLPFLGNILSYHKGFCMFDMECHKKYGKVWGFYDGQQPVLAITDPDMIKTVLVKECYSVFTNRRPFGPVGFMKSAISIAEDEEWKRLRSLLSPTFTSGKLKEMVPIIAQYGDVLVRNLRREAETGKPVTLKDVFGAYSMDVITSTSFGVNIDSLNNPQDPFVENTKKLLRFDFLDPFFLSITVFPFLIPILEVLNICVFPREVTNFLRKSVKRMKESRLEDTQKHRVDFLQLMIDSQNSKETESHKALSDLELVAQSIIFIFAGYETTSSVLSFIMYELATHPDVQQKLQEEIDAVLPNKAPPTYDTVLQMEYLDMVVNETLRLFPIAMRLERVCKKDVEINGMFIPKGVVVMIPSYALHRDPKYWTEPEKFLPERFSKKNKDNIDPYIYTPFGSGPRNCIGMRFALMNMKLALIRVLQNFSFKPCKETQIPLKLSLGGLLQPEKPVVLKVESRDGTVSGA
How it was run: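 Relative luminescence units after 20 min with luciferin detection reagent served as read-out. Beforehand, CYP3A4 turned over a proluciferin substrate for 1 h at room temperature with NADPH regeneration, following 10 min compound preincubation.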

[15] = target: Cytochrome P450 2C19 (Homo sapiens) (UniProt P33261); experiment: Cytochrome P450 Family 2 Subfamily C Member 19 (CYP2C19) small molecule antagonists: luciferase reporter qHTS assay (AID 1671197); further: nearly all actives have a fitted effect of over 65% in size; further: potency means the concentration at half of the fitted maximal effect
Cytochrome P450 2C19 (Homo sapiens), sequence (P33261 whole entry, looked up): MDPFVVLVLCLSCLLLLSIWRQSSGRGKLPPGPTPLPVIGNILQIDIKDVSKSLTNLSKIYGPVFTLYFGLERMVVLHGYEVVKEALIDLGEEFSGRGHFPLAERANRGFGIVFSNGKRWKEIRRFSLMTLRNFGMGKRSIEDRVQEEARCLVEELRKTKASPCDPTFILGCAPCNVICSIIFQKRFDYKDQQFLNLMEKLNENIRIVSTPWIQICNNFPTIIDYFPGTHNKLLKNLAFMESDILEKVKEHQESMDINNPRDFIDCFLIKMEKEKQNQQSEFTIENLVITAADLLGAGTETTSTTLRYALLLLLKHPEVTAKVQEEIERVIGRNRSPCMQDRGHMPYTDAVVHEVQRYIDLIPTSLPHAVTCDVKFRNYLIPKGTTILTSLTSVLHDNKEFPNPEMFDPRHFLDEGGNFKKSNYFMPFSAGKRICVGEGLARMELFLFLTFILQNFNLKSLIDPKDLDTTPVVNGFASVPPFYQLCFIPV
How it was run: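 P450-Glo CYP2C19 screening system; proluciferin substrate; DMSO compound stocks; 10 min RT preincubation; NADPH regeneration, 1 h at 37C; luciferin detection reagent, 20 min RT; luminescence as RLU.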

[16] = target: Acetylcholinesterase (Homo sapiens) (UniProt P22303); experiment: Acetylcholinesterase (AChE) small molecule antagonists: enzyme-based qHTS assay (AID 1347397; calls by dose curve; further: nearly all actives have a fitted effect of over 55% in size); conditions: Potency: AChE enzyme activity inhibition
How it was run: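 Compound or DMSO vehicle was pin-transferred onto recombinant human AChE (50 mU/mL as dispensed) and left 30 min at room temperature. Acetylthiocholine with DTNB then started the reaction, read colorimetrically 10 min later.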

Measured: Potency

N#CC(Cl)(Cl)Cl
active: [10] 69.2 µM
not listed: [15] | [16]
inactive: all other assays above

O=C(Oc1ccc(Br)cc1)N1CCN2CCC1CC2
not listed: [13] | [16]
inactive: all other assays above

O=C(N[C@H]1CN2CCC1CC2)c1cc2ccoc2cn1
active: [10] 28.3 µM
not listed: [7] | [8] | [11]
inactive: all other assays above

CCCCc1c(C)nc(NCC)[nH]c1=O
active: [15] 79.6 µM | [12] 17.8 µM
not listed: [6] | [9] | [13] | [16]
inactive: all other assays above

C[C@]12CC[C@H]3[C@@H](CC=C4C[C@@H](O)CC[C@@]43C)[C@@H]1CC[C@@H]2O
inactive: [1] | [2] | [3] | [4] | [5] | [13]

COc1cccc2c1cc([N+](=O)[O-])c1c(C(=O)O)cc3c(c12)OCO3
inactive: [7] | [16] | [9] | [10] | [13]
active: [1] 12.2 µM | [2] 9.69 µM | [3] 21.7 µM | [4] 9.69 µM | [5] 27.3 µM | [15] 79.6 µM | [11] 28.3 µM | [12] 39.9 µM | [14] 22.4 µM

Clc1cccc(N2CCNCC2)c1
active: [10] 5.49 µM
not listed: [8] | [12] | [16]
inactive: all other assays above

Clc1ccccc1N1CCNCC1
active: [10] 9.77 µM
not listed: [8] | [12] | [16]
inactive: all other assays above

CCOP(=S)(OCC)Oc1cc(-c2ccccc2)on1
active: [6] 24.3 µM | [7] 63.3 µM | [8] 44.8 µM | [9] 3.17 µM | [10] 35.6 µM | [15] 1.59 µM | [11] 0.502 µM | [12] 3.17 µM | [14] 1.26 µM
inactive: [1] | [2] | [3] | [4] | [5] | [13]

COc1ccc(C(=O)N2CCCC2=O)cc1
inactive: [1] | [2] | [3] | [4] | [5] | [13]

COP(=S)(OC)Oc1ccc(S(N)(=O)=O)cc1
active: [15] 1.38 µM | [11] 3.47 µM
not listed: [10] | [12] | [13] | [14] | [16]
inactive: all other assays above

O=S(=O)(O)C(F)(F)C(F)(F)C(F)(F)C(F)(F)C(F)(F)C(F)(F)F
active: [15] 79.6 µM | [11] 1.12 µM
not listed: [16]
inactive: all other assays above

O=C1CN2CCOC2(c2ccccc2Cl)c2cc(Cl)ccc2N1 (centres undefined)
active: [10] 8.71 µM | [15] 6.17 µM
not listed: [6] | [11] | [14]
inactive: all other assays above

CCOc1nc(C(Cl)(Cl)Cl)ns1
not listed: [8] | [9] | [11] | [12] | [16]
inactive: all other assays above

C=CC1CC=CCC1 (centres undefined)
not listed: [6] | [8] | [9] | [12]
inactive: all other assays above

CCOP(=O)(N=C1SCCS1)OCC
not listed: [7] | [8] | [14] | [16]
inactive: all other assays above

CCC(Cl)[N+](=O)[O-] (centres undefined)
not listed: [8] | [10] | [12] | [14] | [16]
inactive: all other assays above

CC(C=O)Cc1ccc2c(c1)OCO2 (centres undefined)
active: [10] 63.3 µM | [15] 20 µM | [11] 15.9 µM | [12] 6.33 µM | [14] 11.2 µM
not listed: [6] | [9]
inactive: all other assays above

O=c1oc2ccccc2c(O)c1C1CCCc2ccccc21 (centres undefined)
active: [11] 3.99 µM
not listed: [6] | [8] | [9] | [14] | [15]
inactive: all other assays above

OCCBr
not listed: [4] | [10] | [12]
inactive: all other assays above

CNC(=O)Oc1cccc(C(C)C)c1
inactive: [1] | [2] | [3] | [4] | [5] | [13]
